PubChem BioAssay (NCATS)
Results filed as inconclusive are left out. A number with no mark means an inactive call. Calls of active or inactive are those of the source. Calls follow the shape of the dose curve; as a rule, active = well fitted cell-killing curve with a large enough effect; inconclusive = small, poorly fitted or top-dose-only effect, or effect the other way; inactive = flat fitted curve, though single readings scatter.

What follows are compounds tested on PA-1 (assay: Primary qHTS to identify gynecologic anti-cancer compounds using libraries of approved drugs and bioactive compounds (AID 1345084; also: nearly all actives have a fitted effect of over 55% in size)). Conditions: Gynecologic cancer cell panel viability, ATPlite luminescence, 48 h; series mostly up to 57.5 µM; activity change, negative = cytotoxicity: at the top concentration.
Summary of the method: (§1)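 Five-concentration response, 48 h; readout is ATP-driven luciferase luminescence.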
% is scaled to controls: 0 for no effect and ±100 for the full control effect.

| Compound | activity change, negative = cytotoxicity | Potency |
| --- | --- | --- |
| NCCCC(N)(C(=O)O)C(F)F (configuration not stated) | -8.51% | – |
| COc1c(Cl)cc2c([nH]c3cnccc32)c1NC(=O)c1cccnc1C | -2.53% | – |
| CCCc1nn(C)c2c(=O)[nH]c(-c3cc(S(=O)(=O)N4CCN(C)CC4)ccc3OCC)nc12 | – | inactive |
| CN(C)c1ccc(C2Nc3ccc4ccccc4c3C3=C2C(=O)CC(C)(C)C3)cc1Br (configuration not stated) | 7.65% | – |
| Cc1ccc(N(CC2=NCCN2)c2cccc(O)c2)cc1 | 6.93% | – |
| Nc1ccc(S(=O)(=O)Nc2ccnn2-c2ccccc2)cc1 | 3.19% [at 25.3 µM] | – |
| c1ccc([C@H]2CN3CCSC3=N2)cc1 | -3.29% | – |
| Cc1cn[nH]c1 | -0.238% | – |
| NC(=O)c1cnccn1 | 6.7% | – |
| Cn1cc(-c2ccc3nnc(C(F)(F)c4ccc5ncccc5c4)n3n2)cn1 | 17.6% | – |
| COc1ccc2nc(S(=O)Cc3ncc(C)c(OC)c3C)[nH]c2c1 (configuration not stated) | -18.5% | – |
| OC(CN1CCC(Cc2ccc(F)cc2)CC1)c1ccc(Cl)cc1 (configuration not stated) | 2.14% | – |
| CC[C@@H](C)[C@H](NC(=O)[C@H](CC1CCCCC1)NC(=O)c1ccno1)C(=O)N1CCC2(CCc3ccccc32)CC1 | 2.7% | – |
| NNCCc1ccccc1 | 1.7% | – |
| Cc1ccccc1C(OCCN(C)C)c1ccccc1 (configuration not stated) | -12% | – |
| CCC(C)n1ncn(-c2ccc(N3CCN(c4ccc(OC[C@H]5CO[C@](Cn6cncn6)(c6ccc(Cl)cc6Cl)O5)cc4)CC3)cc2)c1=O (some centres not stated) | -6.9% | – |
| CC(C)OC(=O)C1=CN(C(=O)c2ccc(F)c(F)c2)CC(C)(C)c2c1[nH]c1ccccc21 | 9.12% | – |
| OCCn1cc(-c2cnc3nnn(Cc4ccc5ncccc5c4)c3n2)cn1 | 3.47% | – |

These compounds were tested on SKOV3 in the same assay as above. Conditions: Gynecologic cancer cell panel viability, ATPlite luminescence, 48 h; series mostly up to 57.5 µM; activity change, negative = cytotoxicity: at the top concentration.
Summary of the method: as §1

| Compound | activity change, negative = cytotoxicity [%] |
| --- | --- |
| NCCCC(N)(C(=O)O)C(F)F (configuration not stated) | -4.89 |
| CCCc1nn(C)c2c(=O)[nH]c(-c3cc(S(=O)(=O)N4CCN(C)CC4)ccc3OCC)nc12 | -3.17 |
| CN(C)c1ccc(C2Nc3ccc4ccccc4c3C3=C2C(=O)CC(C)(C)C3)cc1Br (configuration not stated) | 5.01 |
| Cc1ccc(N(CC2=NCCN2)c2cccc(O)c2)cc1 | -4.12 |
| c1ccc([C@H]2CN3CCSC3=N2)cc1 | 0.466 |
| Cc1cn[nH]c1 | -8.06 |
| NC(=O)c1cnccn1 | 22.9 |
| COc1ccc2nc(S(=O)Cc3ncc(C)c(OC)c3C)[nH]c2c1 (configuration not stated) | -20.7 |
| OC(CN1CCC(Cc2ccc(F)cc2)CC1)c1ccc(Cl)cc1 (configuration not stated) | 0 |
| CC[C@@H](C)[C@H](NC(=O)[C@H](CC1CCCCC1)NC(=O)c1ccno1)C(=O)N1CCC2(CCc3ccccc32)CC1 | 19 |
| NNCCc1ccccc1 | -3.28 |
| Cc1ccccc1C(OCCN(C)C)c1ccccc1 (configuration not stated) | -11.4 |
| CCC(C)n1ncn(-c2ccc(N3CCN(c4ccc(OC[C@H]5CO[C@](Cn6cncn6)(c6ccc(Cl)cc6Cl)O5)cc4)CC3)cc2)c1=O (some centres not stated) | -7.67 |
| CC(C)OC(=O)C1=CN(C(=O)c2ccc(F)c(F)c2)CC(C)(C)c2c1[nH]c1ccccc21 | 0 |
| OCCn1cc(-c2cnc3nnn(Cc4ccc5ncccc5c4)c3n2)cn1 | 11.8 |

Each compound was assayed on Tov-21-G in the same assay as above. Conditions: Gynecologic cancer cell panel viability, ATPlite luminescence, 48 h; series mostly up to 57.5 µM; activity change, negative = cytotoxicity: at the top concentration.
Summary of the method: as §1

| Compound | activity change, negative = cytotoxicity | Potency |
| --- | --- | --- |
| NCCCC(N)(C(=O)O)C(F)F (configuration not stated) | 0.531% | – |
| COc1c(Cl)cc2c([nH]c3cnccc32)c1NC(=O)c1cccnc1C | 1.3% | – |
| CCCc1nn(C)c2c(=O)[nH]c(-c3cc(S(=O)(=O)N4CCN(C)CC4)ccc3OCC)nc12 | – | inactive |
| Cc1ccc(N(CC2=NCCN2)c2cccc(O)c2)cc1 | -20% | – |
| Nc1ccc(S(=O)(=O)Nc2ccnn2-c2ccccc2)cc1 | 1.28% [at 25.3 µM] | – |
| c1ccc([C@H]2CN3CCSC3=N2)cc1 | 0.22% | – |
| Cc1cn[nH]c1 | -0.773% | – |
| NC(=O)c1cnccn1 | 3.16% | – |
| Cn1cc(-c2ccc3nnc(C(F)(F)c4ccc5ncccc5c4)n3n2)cn1 | 10.2% | – |
| COc1ccc2nc(S(=O)Cc3ncc(C)c(OC)c3C)[nH]c2c1 (configuration not stated) | -7.95% | – |
| OC(CN1CCC(Cc2ccc(F)cc2)CC1)c1ccc(Cl)cc1 (configuration not stated) | -4.37% | – |
| CC[C@@H](C)[C@H](NC(=O)[C@H](CC1CCCCC1)NC(=O)c1ccno1)C(=O)N1CCC2(CCc3ccccc32)CC1 | 28.9% | – |
| NNCCc1ccccc1 | -4.66% | – |
| Cc1ccccc1C(OCCN(C)C)c1ccccc1 (configuration not stated) | -2.77% | – |
| CCC(C)n1ncn(-c2ccc(N3CCN(c4ccc(OC[C@H]5CO[C@](Cn6cncn6)(c6ccc(Cl)cc6Cl)O5)cc4)CC3)cc2)c1=O (some centres not stated) | – | inactive |
| CC(C)OC(=O)C1=CN(C(=O)c2ccc(F)c(F)c2)CC(C)(C)c2c1[nH]c1ccccc21 | 7.11% | – |
| OCCn1cc(-c2cnc3nnn(Cc4ccc5ncccc5c4)c3n2)cn1 | 7.57% | – |

Each compound was assayed on Tov112D in the same assay as above. Conditions: Gynecologic cancer cell panel viability, ATPlite luminescence, 48 h; series mostly up to 57.5 µM; activity change, negative = cytotoxicity: at the top concentration.
Summary of the method: as §1

| Compound | activity change, negative = cytotoxicity | Potency |
| --- | --- | --- |
| NCCCC(N)(C(=O)O)C(F)F (configuration not stated) | 2.68% | – |
| COc1c(Cl)cc2c([nH]c3cnccc32)c1NC(=O)c1cccnc1C | 14.7% | – |
| CCCc1nn(C)c2c(=O)[nH]c(-c3cc(S(=O)(=O)N4CCN(C)CC4)ccc3OCC)nc12 | – | inactive |
| CN(C)c1ccc(C2Nc3ccc4ccccc4c3C3=C2C(=O)CC(C)(C)C3)cc1Br (configuration not stated) | -2.83% | – |
| Nc1ccc(S(=O)(=O)Nc2ccnn2-c2ccccc2)cc1 | 1.45% [at 25.3 µM] | – |
| c1ccc([C@H]2CN3CCSC3=N2)cc1 | 0.965% | – |
| Cc1cn[nH]c1 | 2.48% | – |
| NC(=O)c1cnccn1 | -17.6% | – |
| Cn1cc(-c2ccc3nnc(C(F)(F)c4ccc5ncccc5c4)n3n2)cn1 | -12.7% | – |
| COc1ccc2nc(S(=O)Cc3ncc(C)c(OC)c3C)[nH]c2c1 (configuration not stated) | -19.2% | – |
| OC(CN1CCC(Cc2ccc(F)cc2)CC1)c1ccc(Cl)cc1 (configuration not stated) | -0.731% | – |
| CC[C@@H](C)[C@H](NC(=O)[C@H](CC1CCCCC1)NC(=O)c1ccno1)C(=O)N1CCC2(CCc3ccccc32)CC1 | -1.85% | – |
| NNCCc1ccccc1 | -12% | – |
| Cc1ccccc1C(OCCN(C)C)c1ccccc1 (configuration not stated) | 1.25% | – |
| CCC(C)n1ncn(-c2ccc(N3CCN(c4ccc(OC[C@H]5CO[C@](Cn6cncn6)(c6ccc(Cl)cc6Cl)O5)cc4)CC3)cc2)c1=O (some centres not stated) | – | inactive |
| CC(C)OC(=O)C1=CN(C(=O)c2ccc(F)c(F)c2)CC(C)(C)c2c1[nH]c1ccccc21 | 2.29% | – |
| OCCn1cc(-c2cnc3nnn(Cc4ccc5ncccc5c4)c3n2)cn1 | -5.89% | – |
